# Laboratory results from PubChem BioAssay AID602281 (The Scripps Research Institute Molecular Screening Center, 2012).
# Screen size: about 360,000 compounds; about 2,900 (0.81%) were called active.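 The calls were made as follows: active = inhibition above the mean inhibition across every tested compound plus 3 SD (cut at about 22% in these data); inactive = the rest.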 Shown is part of a subset that was picked to be rich in actives.
# Molecular target: Perilipin-5 (Homo sapiens) + 1-acylglycerol-3-phosphate O-acyltransferase ABHD5 (Homo sapiens) (UniProt Q00G26+Q8WTS1)
# Sequence (Q00G26 whole entry, looked up): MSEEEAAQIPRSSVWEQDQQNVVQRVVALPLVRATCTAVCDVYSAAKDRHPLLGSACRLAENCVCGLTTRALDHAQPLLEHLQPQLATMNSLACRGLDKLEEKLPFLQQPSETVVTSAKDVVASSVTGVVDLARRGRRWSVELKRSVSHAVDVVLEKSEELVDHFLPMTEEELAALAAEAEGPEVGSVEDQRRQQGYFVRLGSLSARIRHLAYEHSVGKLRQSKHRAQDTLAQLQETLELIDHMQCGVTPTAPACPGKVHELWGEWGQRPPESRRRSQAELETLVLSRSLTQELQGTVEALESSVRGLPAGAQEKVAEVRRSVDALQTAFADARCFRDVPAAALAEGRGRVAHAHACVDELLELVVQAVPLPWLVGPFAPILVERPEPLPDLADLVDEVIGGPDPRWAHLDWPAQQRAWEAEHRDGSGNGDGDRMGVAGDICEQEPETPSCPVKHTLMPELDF
# Sequence (Q8WTS1 whole entry, looked up): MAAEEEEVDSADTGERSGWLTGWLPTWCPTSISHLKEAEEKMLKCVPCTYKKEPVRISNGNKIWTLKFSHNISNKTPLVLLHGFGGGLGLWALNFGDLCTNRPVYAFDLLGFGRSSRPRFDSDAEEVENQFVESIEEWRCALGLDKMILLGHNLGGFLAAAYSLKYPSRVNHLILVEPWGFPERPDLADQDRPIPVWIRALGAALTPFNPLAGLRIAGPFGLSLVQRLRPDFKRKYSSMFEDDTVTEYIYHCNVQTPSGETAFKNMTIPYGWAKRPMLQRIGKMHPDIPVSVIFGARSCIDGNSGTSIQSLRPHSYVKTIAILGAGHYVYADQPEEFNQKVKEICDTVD
# Test: ABHD5-PLIN5 interaction inhibitors, primary screen, cell lysate, split luciferase complementation, luminescence (AID 602281);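 also: 0% = DMSO only wells and the 100% control is not disclosed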
# Conditions: Split G. princeps luciferase complementation, 4 h, at 4 µM, hits give high values
row,Structure (SMILES),inhibition
1,COc1cccc(-c2sc3ccc(OC)cc3c2-c2ccc(OCCN3CCCCC3)cc2)c1,14.8% (inactive)
2,CC(C)Cc1nn2c(=O)cc(O)nc2s1,4.21% (inactive)
3,O=C(/C(=C/c1cccc(Cl)c1)c1nc2ccccc2[nH]1)c1ccccc1,23.3% (active)
4,O=C(CCc1nnc2ccc(NCc3ccco3)nn12)Nc1cc(F)ccc1F,22.5% (active)
5,COc1ccc(C2SCCN2S(=O)(=O)c2ccccc2)cc1OC (stereo not given),-4.96% (inactive)
6,COc1cc(N2C(=O)c3ccccc3C2=O)c(Cl)cc1C(=O)OCC(=O)N1CCOCC1,-1.51% (inactive)
7,CN(CCO)S(=O)(=O)c1ccc2c(c1)C(=O)c1cc(S(=O)(=O)N(C)CCO)ccc1-2,-0.45% (inactive)
8,CCOc1cc(C(=O)O)ccc1OCCOc1ccccc1,-0.9% (inactive)
9,Cc1cc(C)c2c(n1)sc1c(=O)n(-c3ccccc3)c(=O)[nH]c12,9.86% (inactive)
10,Cc1ccc(-c2c3c(=O)n(C)c(=O)n(C)c3cn2-n2cnnc2)cc1,22.5% (active)
11,COC1=NC2=NCCN2C(OC)=N1,7.21% (inactive)
12,Cn1sc(=O)c2cc(S(=O)(=O)NC3CC3)ccc21,43.1% (active)
13,CC(C)(C)NC(=O)C(CCc1ccccc1)n1c(=O)c(-c2ccccc2)nc2ccccc21 (stereo not given),22.9% (active)
14,Cc1ccccc1CN1C[C@@H]2C[C@@H](c3ccc4nsnc4c3)N3CCC[C@@]23C1=O,0.89% (inactive)
15,CC(=O)c1ccc(NC(=O)CCc2nnc3ccc(NCc4ccco4)nn23)cc1,27.9% (active)
16,CCN1/C(=C\c2ccc3ccccc3[n+]2CC)Sc2cc(C)ccc21,28.2% (active)
17,COc1ccc(S(=O)(=O)Nc2ccc3oc(C)c(C(C)=O)c3c2)cc1,4.01% (inactive)
18,COc1ccccc1CNC(=O)c1ccc(N(C)S(=O)(=O)c2ccc(C)cc2)cc1,4.36% (inactive)
19,CN(C)c1cc(N)c2ccccc2n1 (tested in a mixture with another compound),-3.32% (inactive)
20,NS(=O)(=O)c1ccc(CNC(=O)c2cc(S(=O)(=O)N3CCOCC3)ccc2N2CCCC2)cc1,4.8% (inactive)

row,Structure (SMILES),inhibition
1,COc1cccc(C2CC(c3ccccc3)=NN2S(=O)(=O)c2ccccc2)c1OC (stereo not given),-7.74% (inactive)
2,Cc1ccc2cc3cc(C(=O)N4CCCCCC4)oc3nc2c1,0.91% (inactive)
3,COCCN(Cc1ccccc1)C(=O)Cc1ccc(S(=O)(=O)N2CCOCC2)s1,-7.33% (inactive)
4,O=C(CCNS(=O)(=O)c1ccccc1C(F)(F)F)Nc1ccncc1,3.18% (inactive)
5,Cc1cc(C)c(S(=O)(=O)N2CCOCC2)cc1C,2.37% (inactive)
6,CN(CC(=O)NCCc1ccccc1)S(=O)(=O)c1cnc[nH]1,1.21% (inactive)
7,CN(C)CCNC(=O)C(C(=O)c1ccccc1)n1ccccc1=O (stereo not given),-4.39% (inactive)
8,O=C(NNc1ccccn1)c1ccc(Cl)nc1,74% (active)
9,C[C@H](CO)N1C[C@H](C)[C@@H](CN(C)Cc2ccc(-c3ccccc3)cc2)Oc2ccc(NC(=O)Cn3cnnn3)cc2C1=O,1.64% (inactive)
10,Cc1nc(-c2ccccc2)sc1-c1nc(-c2ccccc2)ncc1S(=O)(=O)c1ccccc1,2.52% (inactive)
11,O=C(COc1nsnc1N1CCOCC1)Nc1ccccc1Cl,0.63% (inactive)
12,COCCNC(=O)CN(Cc1ccco1)C(=O)CCC(=O)Nc1nccs1,7.43% (inactive)
13,Cc1cc(-c2n[nH]c(=S)n2/N=C/C(Br)=C/c2ccccc2)n[nH]1,62.1% (active)
14,Cc1cccc(C)c1NC(=O)CN1C(=O)C(C)Oc2ccccc21 (stereo not given),-5.51% (inactive)
15,COc1cc(/C=C(\C#N)C(=O)Nc2ccc3ccccc3c2)c([N+](=O)[O-])cc1OC,-3.38% (inactive)
16,COC(=O)c1ccc2nc(-c3ccc(C)cc3)c(Cc3ccc(OC)cc3C)n2c1,0.21% (inactive)
17,O=[N+]([O-])c1c(NCCO)cc(Sc2nc3ccccc3s2)c2nonc12,42.8% (active)
18,CCN(CC)CCNS(=O)(=O)c1ccc(/C=C/C(=O)O)cc1,4.35% (inactive)
19,CCCCN1C(N)=NC[C@@H]1Cc1ccccc1,4.61% (inactive)
20,Cc1ccc(Cc2c(-c3ccccc3)nc3ccc(Cl)cn23)cc1,-3.87% (inactive)

row,Structure (SMILES),inhibition
1,Cc1c(CN2CCC(CO)(CCOc3ccccc3)CC2)[nH]c2ccc(Cl)cc12,22.5% (active)
2,N#Cc1ccc(C2N=C(c3ccccc3)NO2)cc1 (stereo not given),5.57% (inactive)
3,N#Cc1ccccc1S(=O)(=O)N1CCN(Cc2c(O)ccc3ccccc23)CC1,27.7% (active)
4,CCOc1ccc2nc(Cl)c(C3CC(c4ccccc4)=NN3C(=O)c3cccs3)cc2c1 (stereo not given),-5.74% (inactive)
5,Cc1cc(C)cc(N)c1,-4.69% (inactive)
6,COc1ccc(CCNC(=O)Nc2ccc3c(c2)c(=O)n(C)n3C)cc1OC,3.03% (inactive)
7,CCn1c(SCC(=O)Nc2cc(C)ccc2C)nnc1-c1cnccn1,7.43% (inactive)
8,CSc1ccc(CN2CCC2(C)C(=O)NCc2ccccc2Br)cc1 (stereo not given),-5.69% (inactive)
9,Cc1ccccc1C(CC(=O)c1cccs1)C(C#N)C#N (stereo not given),22.1% (active)
10,C[C@@H](CN1CCC[C@H]1CN1C(N)=NC[C@@H]1Cc1ccccc1)N1C[C@@H](Cc2ccccc2)N(CCCC2CCCC2)C1=N,34.8% (active)
11,CC(C)CCOc1ccc(C(=O)C[N+]2(C)CCOCC2)cc1,1.19% (inactive)
12,COc1cccc(C(CC(=O)NCCN2CCOCC2)NS(=O)(=O)c2ccc(C)cc2)c1OC (stereo not given),9.39% (inactive)
13,S=C(Nc1ccc(Br)cc1Cl)N1CCC2(CC1)OCCO2,-3.87% (inactive)
14,O=C(Cn1nc(C(=O)O)c2ccccc2c1=O)Nc1ccc(F)cc1,4.56% (inactive)
15,CC1(C(=O)NCc2ccc3c(c2)OCO3)CCN1C(=O)Cc1cccc2ccccc12 (stereo not given),0.84% (inactive)
16,OCCCC1CCCCN1Cc1nc(Cc2ccccc2Cl)no1 (stereo not given),0.62% (inactive)
17,Cc1nnnn1/C(=C\c1ccccc1)C(=O)OCC(=O)N1CC2(C)CC1CC(C)(C)C2 (stereo not given),38.6% (active)
18,CCC(=O)N1CCc2cc(Br)c(S(=O)(=O)NCCN3CCCCC3CC)cc21 (stereo not given),6.34% (inactive)
19,Cn1c(CCC(=O)OCC(=O)NCc2ccccc2Cl)nc(=O)c2ccccc21,2.53% (inactive)
20,COC(=O)[C@@H](NC(=O)Nc1cc(Cl)ccc1C)C(C)C,15.4% (inactive)
